Eight molecules from PubChem BioAssay (Tox21) can be followed below.

Assay [1] in a line: qHTS assay to identify small molecule antagonists of the sonic hedgehog signaling (Shh) pathway (AID 1259369). Also: nearly all actives have a fitted effect of over 45% in size. Also: potency is read from the fitted curve at half-maximal effect. An outline of the steps: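 Cells are plated and held 4hr at 37 C, compounds (DMSO) are pinned in, conditioned medium is added to stimulate the pathway, and after 24hr luciferase reagent is added for 30min before luminescence is read.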
Assay [2] can be described thus: qHTS assay to identify small molecule agonists of the androgen receptor (AR) signaling pathway in the presence of an antagonist - cell viability counter screen (AID 1259379; active = well fitted curve in the direction sought with a large enough effect in the repeat runs; an effect the other way counts as inactive or inconclusive;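 also: MDA-kb2 human breast cancer cells carrying an MMTV luciferase reporter; series mostly up to about 92 µM; nearly all actives have a fitted effect of over 25% in size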). The method in brief: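 Cytotoxicity is assessed by CellTiter-Fluor in MDA-kb2 cells carrying an MMTV-driven luciferase reporter. Cells receive 3.0uM nilutamide plus compounds at 15 concentrations and incubate 16 hr at 37C without CO2 before fluorescence reading.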
For orientation: Quantitative high-throughput screening tests each substance at several concentrations.

Assay [3] can be described thus: qHTS assay to identify small molecule agonists of the estrogen receptor beta (ER-beta) signaling pathway - cell viability counter screen (AID 1259380; active = well fitted curve in the direction sought with a large enough effect in the repeat runs; an effect the other way counts as inactive or inconclusive; also: nearly all actives have a fitted effect of over 30% in size; also: potency is read from the fitted curve at half-maximal effect). The method in brief:
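Cytotoxicity is measured in parallel with the reporter screen: after 16 hr compound exposure at 37C and a 2 hr LiveBLAzer step, CellTiter-Glo is added to the same ER-beta-UAS-bla HEK293T wells and luminescence read after 30 min.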

Assay [4] addresses Androgen receptor (Homo sapiens) (UniProt P10275). The assay is described as follows: qHTS assay to identify small molecule agonists of the androgen receptor (AR) signaling pathway in the presence of an antagonist (AID 1259381). Also: nearly all actives have a fitted effect of over 15% in size. An outline of the steps:
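Agonist-mode confirmation screen: human MDA-kb2 cells stably expressing luciferase under an MMTV promoter bearing AR and GR response elements, co-treated with 3.0uM nilutamide (final). Luminescence measured after 16hr compound incubation.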

A short description of assay [5]: qHTS assay to identify small molecule antagonists of the estrogen receptor beta (ER-beta) signaling pathway - cell viability counter screen (AID 1259382; active = well fitted curve in the direction sought with a large enough effect in the repeat runs; an effect the other way counts as inactive or inconclusive; also: series mostly up to about 92 µM; nearly all actives have a fitted effect of over 55% in size). An outline of the steps: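 Cytotoxicity counter screen multiplexed with the beta-lactamase antagonist assay: GripTite HEK293T ER-beta-bla cells were treated 16 hr with test chemicals in the presence of 1nM 17-beta-estradiol, and viability was measured by CellTiter-Glo.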

Assay [6] addresses Estrogen receptor (Homo sapiens) (UniProt P03372). The assay is described as follows: qHTS assay to identify small molecule agonists of the estrogen receptor alpha (ER-alpha) signaling pathway in the presence of an antagonist (AID 1259383). Also: top concentration of the series differs between compounds; nearly all actives have a fitted effect of over 15% in size. An outline of the steps:
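Agonist-mode confirmation in the presence of the ER antagonist ICI-182,780 at 10.0nM final. Breast-derived VM7Luc4E2 reporter cells were exposed to compounds for 22hr, and ERE-driven luciferase was quantified by luminescence.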

A short description of assay [7]: qHTS assay to identify small molecule agonists or antagonists of the thyroid stimulating hormone receptor (TSHR) signaling pathway - wild type cell line counter screen (AID 1259384). An outline of the steps:
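Wild-type Hek293 cells, 800/well, 18 h at 37C, then compound with Ro20-1724 for 30 min RT. cAMP by HTRF (cAMP-d2/anti-cAMP cryptate), 1 h RT, fluorescence read. 15 concentrations, triplicates.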

Assay [8] deals with Thyrotropin receptor (Homo sapiens) (UniProt P16473). The assay is described as follows: qHTS assay to identify small molecule antagonists of the thyroid stimulating hormone receptor (TSHR) signaling pathway (AID 1259385). Also: nearly all actives have a fitted effect of over 20% in size. An outline of the steps: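 TSHR-HEK293 cells (800/well) plated 18 h, then compounds with Ro20-1724 and TSH at 1.5 ng/mL final, 30 min at room temperature. cAMP quantified by HTRF (cAMP-d2/anti-cAMP-cryptate, 1 h); 15 concentrations in triplicate.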
Thyrotropin receptor (Homo sapiens), sequence (P16473 whole entry, looked up): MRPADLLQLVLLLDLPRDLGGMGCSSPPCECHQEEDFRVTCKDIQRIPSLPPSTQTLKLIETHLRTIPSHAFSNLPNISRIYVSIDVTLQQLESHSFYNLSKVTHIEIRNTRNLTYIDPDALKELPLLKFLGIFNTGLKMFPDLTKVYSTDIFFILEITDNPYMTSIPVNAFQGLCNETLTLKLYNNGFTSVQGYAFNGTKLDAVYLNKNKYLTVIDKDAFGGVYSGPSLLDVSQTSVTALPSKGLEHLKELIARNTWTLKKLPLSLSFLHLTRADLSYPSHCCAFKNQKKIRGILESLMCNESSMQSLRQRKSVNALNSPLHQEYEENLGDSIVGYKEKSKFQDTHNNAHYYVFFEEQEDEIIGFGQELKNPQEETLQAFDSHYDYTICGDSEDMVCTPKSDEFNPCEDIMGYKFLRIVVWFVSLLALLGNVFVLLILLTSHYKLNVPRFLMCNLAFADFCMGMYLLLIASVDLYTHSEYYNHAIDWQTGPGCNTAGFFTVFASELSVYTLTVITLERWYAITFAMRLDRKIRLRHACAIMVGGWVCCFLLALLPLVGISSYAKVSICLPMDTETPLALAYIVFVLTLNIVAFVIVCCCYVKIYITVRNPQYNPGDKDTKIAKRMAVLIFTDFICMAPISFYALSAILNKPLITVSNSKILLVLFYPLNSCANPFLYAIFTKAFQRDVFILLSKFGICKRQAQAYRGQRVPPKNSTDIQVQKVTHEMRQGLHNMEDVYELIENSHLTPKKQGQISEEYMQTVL

A short description of assay [9]: qHTS assay to identify small molecule agonists of the estrogen receptor alpha (ER-alpha) signaling pathway in the presence of an antagonist - cell viability counter screen (AID 1259386; active = well fitted curve in the direction sought with a large enough effect in the repeat runs; an effect the other way counts as inactive or inconclusive;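 also: cells exposed to compounds for 22 h at 37 °C before the viability read; nearly all actives have a fitted effect of over 30% in size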; also: potency is read from the fitted curve at half-maximal effect). The method in brief:
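Cytotoxicity was measured in parallel with the ERE-luciferase agonist screen, in the same wells. The cells were VM7Luc4E2, which endogenously express ER-alpha, and treatment was with compounds plus 10.0nM ICI-182,780 for 22hr.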

The target of assay [10] is Progesterone receptor (Homo sapiens) (UniProt P06401). The assay is described as follows: qHTS assay to identify small molecule agonists of the progesterone receptor (PR) signaling pathway (AID 1346784). Also: nearly all actives have a fitted effect of over 30% in size. An outline of the steps: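 Beta-lactamase reporter read-out: after 16 hr compound treatment at 37C and a further 2 hr at room temperature with LiveBLAzer B/G FRET substrate, fluorescence was measured in PR-UAS-bla HEK 293T cells grown in 2% charcoal-stripped serum.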
Progesterone receptor (Homo sapiens), sequence (P06401 whole entry, looked up): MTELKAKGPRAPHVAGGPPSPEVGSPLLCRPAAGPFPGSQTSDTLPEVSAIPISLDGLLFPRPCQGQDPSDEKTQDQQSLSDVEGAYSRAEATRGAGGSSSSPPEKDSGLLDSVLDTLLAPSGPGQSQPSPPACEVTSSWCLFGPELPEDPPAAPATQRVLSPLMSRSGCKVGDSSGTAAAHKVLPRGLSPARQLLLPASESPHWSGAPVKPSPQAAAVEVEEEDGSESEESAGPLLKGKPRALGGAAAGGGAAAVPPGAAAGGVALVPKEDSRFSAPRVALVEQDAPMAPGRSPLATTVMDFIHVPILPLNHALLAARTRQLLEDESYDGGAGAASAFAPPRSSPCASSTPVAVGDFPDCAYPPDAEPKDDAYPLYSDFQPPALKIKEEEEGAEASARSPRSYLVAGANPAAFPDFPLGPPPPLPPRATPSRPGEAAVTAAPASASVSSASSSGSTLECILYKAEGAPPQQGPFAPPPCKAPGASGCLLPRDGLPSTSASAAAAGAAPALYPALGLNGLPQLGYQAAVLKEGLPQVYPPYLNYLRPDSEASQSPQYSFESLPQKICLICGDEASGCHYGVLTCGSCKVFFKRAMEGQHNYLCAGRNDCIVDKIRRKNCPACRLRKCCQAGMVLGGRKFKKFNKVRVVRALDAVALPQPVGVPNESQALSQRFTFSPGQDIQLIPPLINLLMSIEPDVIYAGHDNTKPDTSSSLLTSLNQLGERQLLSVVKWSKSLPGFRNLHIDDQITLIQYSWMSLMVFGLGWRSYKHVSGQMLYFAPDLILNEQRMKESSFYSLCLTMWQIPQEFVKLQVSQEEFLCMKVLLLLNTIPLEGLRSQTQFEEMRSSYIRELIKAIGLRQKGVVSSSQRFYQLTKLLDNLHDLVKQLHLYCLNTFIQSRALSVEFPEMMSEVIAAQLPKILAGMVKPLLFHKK

The target is the same in assay [11]. The assay is described as follows: qHTS assay to identify small molecule antagonists of the progesterone receptor (PR) signaling pathway (AID 1346795; active = well fitted inhibition curve with a large enough effect in the signal ratio in the repeat runs, not every such curve was filed as active; the % refers to the signal ratio; also: potency is read from the fitted curve at half-maximal effect). An outline of the steps: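 Read-out is fluorescence from the LiveBLAzer B/G FRET substrate, cleaved by a UAS-controlled beta-lactamase in PR-UAS-bla HEK293T cells after 16 hr exposure to compound plus 1 nM promegestone (final), followed by 2 hr at room temperature.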

Assay [12] can be described thus: qHTS assay to identify small molecule antagonists of the progesterone receptor (PR) signaling pathway - cell viability counter screen (AID 1346798; active = well fitted curve in the direction sought with a large enough effect in the repeat runs; an effect the other way counts as inactive or inconclusive; also: nearly all actives have a fitted effect of over 50% in size; also: potency is read from the fitted curve at half-maximal effect). An outline of the steps: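 HEK293T PR-UAS-bla, 2% charcoal-stripped FBS; 4 hr pre-plate; cpd + R5020, 16 h 37C; LiveBLAzer read first; then CellTiter-Glo 30 min RT, luminescence.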
A short description of assay [13]: qHTS assay to identify small molecule agonists of the progesterone receptor (PR) signaling pathway - cell viability counter screen (AID 1346799). Also: nearly all actives have a fitted effect of over 45% in size. Also: potency is read from the fitted curve at half-maximal effect. An outline of the steps: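 Luminescence from CellTiter-Glo, added after the beta-lactamase FRET read in the same wells, gave cytotoxicity in PR-UAS-bla HEK293T cells treated with compounds for 16 hr at 37C.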
The nature of assay [14]: qHTS assay to identify small molecule antagonists of the TGF-beta/Smad signaling pathway - cell viability counter screen (AID 1346824; active = well fitted curve in the direction sought with a large enough effect in the repeat runs; an effect the other way counts as inactive or inconclusive; also: nearly all actives have a fitted effect of over 50% in size). The method in brief:
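SBE-bla HEK 293T cells, incubated overnight, then compound plus 0.25 ng/mL TGF-beta1 (stock added) for 5 hr at 37 C. Viability was read in the same wells by CellTiter-Glo luminescence after 30 min at room temperature.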

Assay [15] can be described thus: qHTS assay to identify small molecule agonists of the TGF-beta/Smad signaling pathway - cell viability counter screen (AID 1346829; active = well fitted curve in the direction sought with a large enough effect in the repeat runs; an effect the other way counts as inactive or inconclusive; also: top concentration of the series differs between compounds; nearly all actives have a fitted effect of over 45% in size). The method in brief:
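In parallel with the Smad reporter read, viability of HEK 293T cells stably carrying SBE-bla is quantified by ATP luminescence following 5 hr compound treatment.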

A short description of assay [16]: qHTS assay to identify small molecule agonists of the TGF-beta/Smad signaling pathway (AID 1346859; active = well fitted activation curve with a large enough effect in the signal ratio in the repeat runs, not every such curve was filed as active; the % refers to the signal ratio; also: series mostly up to about 77 µM). The method in brief: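 SBE-bla HEK 293T, 4,000 cells/well, plated o/n; cpd in DMSO, 5 hr, 37 C/5% CO2; B/G FRET substrate 2 hr RT; ex 405, em 460/530 nm.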
Assay [17] deals with Thyrotropin-releasing hormone receptor (Homo sapiens) (UniProt P34981). The assay is described as follows: qHTS assay to identify small molecule antagonists of the thyrotropin-releasing hormone receptor (TRHR) signaling pathway (AID 1346877; active = well fitted inhibition curve with a large enough effect in the repeat runs, not every such curve was filed as active; also: series mostly up to about 51 µM). The method in brief:
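Antagonism is measured as suppression of the calcium response to 1 nM TRH in TRHR-HEK293 cells that have been dye-loaded for 2 h at 37 °C after overnight plating. Each compound is tested at 15 concentrations in triplicate.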

For assay [18] the target is unchanged. The assay is described as follows: qHTS assay to identify small molecule agonists of the thyrotropin-releasing hormone receptor (TRHR) signaling pathway (AID 1346891). Also: series mostly up to about 58 µM. An outline of the steps:
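Intracellular calcium rise, read as fluorescence every second for 3 min, served as the agonist signal in dye-loaded HEK293 cells expressing TRHR; each compound ran at 15 concentrations in triplicate.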

Assay [19] concerns the target Estrogen receptor beta (Homo sapiens) (UniProt Q92731). The assay is described as follows: qHTS assay to identify small molecule antagonists of the estrogen receptor beta (ER-beta) signaling pathway (AID 1259378; active = well fitted inhibition curve with a large enough effect in the signal ratio in the repeat runs, not every such curve was filed as active; the % refers to the signal ratio; also: potency is read from the fitted curve at half-maximal effect). An outline of the steps: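 ER-beta-UAS-bla HEK293T cells in 2% charcoal-stripped FBS medium treated with compound plus 1nM final 17-beta-estradiol for 16 hr at 37C. Beta-lactamase reporter read by FRET substrate fluorescence after 2 hours at room temperature.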

A number with no mark means an inactive call. Records with an inconclusive call do not appear. Active and inactive are the calls of the source. Unless noted, calls follow the shape of the full dose curve.

Androgen receptor (Homo sapiens), sequence (P10275 whole entry, looked up): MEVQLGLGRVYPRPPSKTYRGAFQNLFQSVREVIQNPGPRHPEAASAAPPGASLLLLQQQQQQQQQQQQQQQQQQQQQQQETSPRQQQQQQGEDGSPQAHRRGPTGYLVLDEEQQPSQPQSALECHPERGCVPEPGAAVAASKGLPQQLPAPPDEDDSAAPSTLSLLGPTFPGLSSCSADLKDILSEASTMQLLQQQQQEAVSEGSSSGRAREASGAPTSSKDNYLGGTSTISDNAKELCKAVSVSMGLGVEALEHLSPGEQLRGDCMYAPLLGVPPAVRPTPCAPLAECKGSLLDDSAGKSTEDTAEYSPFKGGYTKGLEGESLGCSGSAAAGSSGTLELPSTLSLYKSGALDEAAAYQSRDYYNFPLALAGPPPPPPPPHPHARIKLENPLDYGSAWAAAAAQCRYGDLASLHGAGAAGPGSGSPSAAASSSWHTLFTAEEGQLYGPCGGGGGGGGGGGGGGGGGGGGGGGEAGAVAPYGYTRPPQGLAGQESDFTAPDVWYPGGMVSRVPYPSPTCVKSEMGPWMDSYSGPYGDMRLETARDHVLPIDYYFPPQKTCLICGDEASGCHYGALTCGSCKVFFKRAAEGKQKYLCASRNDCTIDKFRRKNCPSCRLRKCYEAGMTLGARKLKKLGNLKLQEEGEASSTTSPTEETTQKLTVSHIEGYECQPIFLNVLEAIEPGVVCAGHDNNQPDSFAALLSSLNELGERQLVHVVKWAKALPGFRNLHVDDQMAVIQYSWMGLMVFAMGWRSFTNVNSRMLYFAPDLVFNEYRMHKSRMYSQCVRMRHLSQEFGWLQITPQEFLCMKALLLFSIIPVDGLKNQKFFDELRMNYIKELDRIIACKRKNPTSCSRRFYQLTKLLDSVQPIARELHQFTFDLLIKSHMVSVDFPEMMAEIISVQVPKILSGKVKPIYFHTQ
Estrogen receptor (Homo sapiens), sequence (P03372 whole entry, looked up): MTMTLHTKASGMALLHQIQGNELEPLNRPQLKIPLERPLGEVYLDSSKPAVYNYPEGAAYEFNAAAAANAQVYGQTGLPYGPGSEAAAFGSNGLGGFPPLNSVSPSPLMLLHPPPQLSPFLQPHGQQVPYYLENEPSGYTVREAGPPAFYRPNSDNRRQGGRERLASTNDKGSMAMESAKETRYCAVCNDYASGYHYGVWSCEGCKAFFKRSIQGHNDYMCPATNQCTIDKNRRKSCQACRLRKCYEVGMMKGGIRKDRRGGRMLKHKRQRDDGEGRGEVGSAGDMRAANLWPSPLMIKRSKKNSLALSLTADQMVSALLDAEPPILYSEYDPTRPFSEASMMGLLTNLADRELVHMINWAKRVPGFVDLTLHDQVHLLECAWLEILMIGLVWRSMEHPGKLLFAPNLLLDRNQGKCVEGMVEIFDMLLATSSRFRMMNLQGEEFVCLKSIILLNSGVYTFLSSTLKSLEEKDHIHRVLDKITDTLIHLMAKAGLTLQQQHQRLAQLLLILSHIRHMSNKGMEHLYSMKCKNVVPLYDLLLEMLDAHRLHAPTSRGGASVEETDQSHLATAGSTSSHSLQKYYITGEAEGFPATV
Thyrotropin-releasing hormone receptor (Homo sapiens), sequence (P34981 whole entry, looked up): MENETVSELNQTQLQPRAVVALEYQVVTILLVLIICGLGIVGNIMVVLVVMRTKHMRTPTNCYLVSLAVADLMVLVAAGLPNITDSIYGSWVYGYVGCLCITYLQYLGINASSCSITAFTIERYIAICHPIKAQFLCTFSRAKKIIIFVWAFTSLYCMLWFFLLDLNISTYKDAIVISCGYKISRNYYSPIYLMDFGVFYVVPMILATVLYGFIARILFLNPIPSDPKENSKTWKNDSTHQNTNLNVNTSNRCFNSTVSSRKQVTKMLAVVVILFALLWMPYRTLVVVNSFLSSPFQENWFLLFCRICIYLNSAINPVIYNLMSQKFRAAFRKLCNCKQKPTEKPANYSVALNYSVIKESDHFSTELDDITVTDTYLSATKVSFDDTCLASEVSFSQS
Estrogen receptor beta (Homo sapiens), sequence (Q92731 whole entry, looked up): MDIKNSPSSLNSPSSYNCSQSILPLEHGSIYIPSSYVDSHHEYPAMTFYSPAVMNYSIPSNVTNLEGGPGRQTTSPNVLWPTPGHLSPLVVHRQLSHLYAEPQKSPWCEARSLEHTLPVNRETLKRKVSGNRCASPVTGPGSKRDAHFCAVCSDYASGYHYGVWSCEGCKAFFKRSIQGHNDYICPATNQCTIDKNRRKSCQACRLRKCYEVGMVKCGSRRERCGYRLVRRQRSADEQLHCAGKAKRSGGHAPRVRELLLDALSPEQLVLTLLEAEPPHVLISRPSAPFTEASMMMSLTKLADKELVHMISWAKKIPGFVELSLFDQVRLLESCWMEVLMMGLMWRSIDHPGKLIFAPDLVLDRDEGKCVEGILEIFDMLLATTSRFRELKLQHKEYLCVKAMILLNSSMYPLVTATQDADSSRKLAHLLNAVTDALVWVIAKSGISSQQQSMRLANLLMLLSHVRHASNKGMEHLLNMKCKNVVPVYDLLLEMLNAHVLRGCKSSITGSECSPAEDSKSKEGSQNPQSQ

Consider `C[C@@H](c1ncncc1F)C(O)(Cn1cncn1)c1ccc(F)cc1F` (stereo partly drawn), for which the Potency entry in assay [1], in assay [2], in assay [3], in [4], in assay [5] and in assay [6] was “inactive” in each case. Further, the Potency result in assay [7], in assay [8], in assay [9], in assay [10], in assay [11] and in assay [12] was “inactive” throughout. The Potency entry in [13], in assay [14], in assay [16] and in assay [18] was “inactive” each time. Further, the result in assay [15] and in assay [17] was inactive.

Turning to `CN(C)c1ccc(C(c2ccccc2)c2ccc(N(C)C)cc2)cc1`, the Potency is 3.06 µM (active) in assay [1], 17.2 µM (active) in [3] and 13.7 µM (active) in assay [11]. Further, the Potency result in [2], in assay [4], in assay [7], in assay [8], in assay [9] and in [10] was “inactive” each time. For the same molecule, the Potency entry in [12], in [13], in assay [14] and in [16] was “inactive” throughout. Also, the call in assay [15] and in assay [17] was inactive.

Regarding `NS(=O)(=O)c1ccc(N2CCCCS2(=O)=O)cc1`, the Potency result in [1], in assay [2], in assay [3], in assay [4], in [5] and in assay [6] was “inactive” throughout. Besides, the Potency result in assay [7], in assay [8], in [9], in assay [10], in assay [11] and in [12] was “inactive” each time. For the same molecule, the Potency result in assay [13], in assay [14] and in assay [16] was “inactive” in each case. The call in assay [15] and in assay [17] was inactive.

For the molecule `O=S(c1cc(Cl)cc(Cl)c1O)c1cc(Cl)cc(Cl)c1O`, the Potency in assay [1] was 21.1 µM (active); in assay [3] it was 29.8 µM (active). Moreover, the Potency entry in [2], in assay [4], in [6], in assay [7], in [8] and in [9] was “inactive” each time. Further, the Potency result in [13], in assay [14], in [16] and in [18] was “inactive” throughout. Also, the outcome in assay [15] and in assay [17] was inactive.

Take `Cc1oc(-c2ccccc2)nc1CCOc1cccc2c1ccn2CCC(=O)O`: the Potency result in assay [1], in [5], in assay [6], in assay [7] and in assay [14] was “inactive” throughout. In addition, the values for the Potency in assay [19], in assay [3] and in assay [9] were 30.6 µM (active), 10.9 µM (active) and 19.3 µM (active), respectively. Moreover, the molecule was classed as inactive in assay [15].

On to `CN(C)CCOC(c1ccccc1)c1ccc(Br)cc1` (stereo not drawn), for which the Potency in [1] was 2.11 µM (active); in [3], 23.7 µM (active); in assay [12], 13.3 µM (active); in assay [13], 16.8 µM (active). Further, the Potency entry in assay [2], in assay [4], in assay [6], in assay [7], in assay [8] and in assay [9] was “inactive” throughout. Further, the Potency result in assay [10], in assay [14], in assay [16] and in assay [18] was “inactive” in each case. Also, in assay [15], the outcome was inactive.

As to `O=C(OCCCCCCOC(=O)c1ccccc1)c1ccccc1`, in [1], the Potency is 27.3 µM (active). Further, the Potency result in assay [2], in assay [3], in [5], in [6], in [7] and in assay [8] was “inactive” each time. For the same molecule, the Potency entry in assay [9], in assay [10], in [14], in assay [16] and in [18] was “inactive” each time. The result in assay [15] and in [17] was inactive.

For `CC(COCCO)OCCO` (stereo not drawn), the Potency entry in assay [1], in [2], in [3], in assay [4], in assay [5] and in assay [7] was “inactive” throughout. Moreover, the Potency result in assay [8], in assay [9], in assay [10], in assay [11], in [12] and in [13] was “inactive” each time. Moreover, the Potency result in assay [14], in assay [16] and in assay [18] was “inactive” in each case. Besides, in assay [15], the outcome was inactive.
